According to PubChem BioAssay (Tox21):
Results filed as inconclusive are left out. Calls of active or inactive are those of the source. Unless noted, the call rests on the fitted dose curve; in most records, active means well fitted curve in the direction sought with a large enough effect in the repeat runs; inconclusive means weak or mixed curves; inactive means no such curve, though single readings can be large; an effect the other way counts as inactive or inconclusive.

Experiments:
[1] = qHTS assay for small molecules that induce genotoxicity in human embryonic kidney cells expressing luciferase-tagged ATAD5 (AID 651632); further: nearly all actives have a fitted effect of over 15% in size; further: potency means the concentration at half of the fitted maximal effect
How it was run: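 DMSO vehicle served as the control. HEK293T reporter cells, 16 hr at 37C, then 30 min Amplite at room temperature; ATAD5 induction is measured as luciferase activity.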

[2] = qHTS assay for small molecule agonists of the p53 signaling pathway - cell viability (AID 651633; calls by dose curve;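 further: p53RE-bla HCT reporter cells with a stable beta-lactamase p53 reporter; series mostly up to about 83 µM; nearly all actives have a fitted effect of over 30% in size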)
How it was run: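 p53RE-bla cells were treated with compound for 16 hours at 37 C. Cytotoxicity was then measured as CellTiter-Glo luminescence after 30 min at room temperature.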

[3] = qHTS assay for small molecules that induce genotoxicity in human embryonic kidney cells expressing luciferase-tagged ATAD5 - cell viability (AID 651634; calls by dose curve; further: nearly all actives have a fitted effect of over 25% in size)
How it was run: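 Here HEK293T cells with the ATAD5 luciferase reporter are incubated with test compounds for 15.5 hr, and cytotoxicity is then gauged by measuring protease activity in live cells using fluorescence.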

[4] = qHTS assay for small molecule disruptors of the mitochondrial membrane potential (AID 720635); further: potency means the concentration at half of the fitted maximal effect
How it was run: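 HepG2 cells exposed to compound 1 hr at 37C, then Mito-MPS dye 30 min. Ratio read of aggregate (540/590 nm) versus monomer (490/535 nm) fluorescence.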

[5] = qHTS assay to test for compound auto fluorescence at 590 nm (red) in HepG2 cells (AID 720674)
How it was run: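 Fluorescence at 590 nm emission following 540 nm excitation was recorded from HepG2 wells one hour after compound transfer, with DMSO-only wells as vehicle and Rose Bengal sodium equivalency as the scale.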

[6] = qHTS assay to test for compound auto fluorescence at 535 nm (green) in HepG2 cells (AID 720675)
[7] = qHTS assay to test for compound auto fluorescence at 460 nm (blue) in HEK293 cells (AID 720678)
How it was run: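 After cell attachment (4-5 hr, 37C), compounds were pinned onto HEK293 monolayers in 10% dialyzed FBS medium. The blue channel (405/460 nm) was read following overnight culture. Equivalency was calculated against triamterene.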

[8] = qHTS assay to test for compound auto fluorescence at 590 nm (red) in HEK293 cells (AID 720679)
How it was run: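 Plates of HEK293 cells (10% dialyzed FBS) are treated with 23 nL compound or DMSO vehicle after a 4-5 hr attachment period, incubated overnight at 37C, and read for red fluorescence at 540/590nm.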

[9] = qHTS assay to test for compound auto fluorescence at 535 nm (green) in HEK293 cells (AID 720680)
[10] = qHTS assay to test for compound auto fluorescence at 460 nm (blue) in HEK293 cell free culture (AID 720681)
How it was run: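 Compounds were added to cell-free DMEM with 10% FBS and fluorescence read directly. The blue channel used 405 nm excitation and 460 nm emission, with triamterene as the reference fluorophore.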

[11] = qHTS assay to test for compound auto fluorescence at 535 nm (green) in HEK293 cell free culture (AID 720682)
How it was run: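 Measurement is a direct plate read of green fluorescence (485 nm in, 535 nm out) after compound addition to serum-supplemented DMEM lacking cells, with fluorescein used to express intensities.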

[12] = qHTS assay to test for compound auto fluorescence at 590 nm (red) in HEK293 cell free culture (AID 720683)
How it was run: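 Cell-free wells of DMEM with 10% FBS received compound, and intrinsic fluorescence was read at excitation/emission 540/590 nm. Values expressed as equivalence to Rose Bengal sodium.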

[13] = qHTS assay to test for compound auto fluorescence at 590 nm (red) in HepG2 cell free culture (AID 720684)
How it was run: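 Auto fluorescence equivalency versus Rose Bengal sodium, red channel Ex/Em 540/590 nm; compounds in cell-free MEM/10% FBS; DMSO vehicle control.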

[14] = qHTS assay to test for compound auto fluorescence at 460 nm (blue) in HepG2 cell free culture (AID 720685)
How it was run: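 Cell-free plates of MEM plus 10% FBS received 23 nL compound or DMSO vehicle; blue-channel (405/460 nm) intensity scored against triamterene as reference fluorophore.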

[15] = qHTS assay to test for compound auto fluorescence at 535 nm (green) in HepG2 cell free culture (AID 720686)
[16] = target: Glucocorticoid receptor (Homo sapiens) (UniProt P04150); assay: qHTS assay to identify small molecule agonists of the glucocorticoid receptor (GR) signaling pathway (AID 720691; active means well fitted activation curve with a large enough effect in the signal ratio in the repeat runs, not every such curve was filed as active; the % refers to the signal ratio)
Sequence of Glucocorticoid receptor (Homo sapiens) (P04150 whole entry, looked up): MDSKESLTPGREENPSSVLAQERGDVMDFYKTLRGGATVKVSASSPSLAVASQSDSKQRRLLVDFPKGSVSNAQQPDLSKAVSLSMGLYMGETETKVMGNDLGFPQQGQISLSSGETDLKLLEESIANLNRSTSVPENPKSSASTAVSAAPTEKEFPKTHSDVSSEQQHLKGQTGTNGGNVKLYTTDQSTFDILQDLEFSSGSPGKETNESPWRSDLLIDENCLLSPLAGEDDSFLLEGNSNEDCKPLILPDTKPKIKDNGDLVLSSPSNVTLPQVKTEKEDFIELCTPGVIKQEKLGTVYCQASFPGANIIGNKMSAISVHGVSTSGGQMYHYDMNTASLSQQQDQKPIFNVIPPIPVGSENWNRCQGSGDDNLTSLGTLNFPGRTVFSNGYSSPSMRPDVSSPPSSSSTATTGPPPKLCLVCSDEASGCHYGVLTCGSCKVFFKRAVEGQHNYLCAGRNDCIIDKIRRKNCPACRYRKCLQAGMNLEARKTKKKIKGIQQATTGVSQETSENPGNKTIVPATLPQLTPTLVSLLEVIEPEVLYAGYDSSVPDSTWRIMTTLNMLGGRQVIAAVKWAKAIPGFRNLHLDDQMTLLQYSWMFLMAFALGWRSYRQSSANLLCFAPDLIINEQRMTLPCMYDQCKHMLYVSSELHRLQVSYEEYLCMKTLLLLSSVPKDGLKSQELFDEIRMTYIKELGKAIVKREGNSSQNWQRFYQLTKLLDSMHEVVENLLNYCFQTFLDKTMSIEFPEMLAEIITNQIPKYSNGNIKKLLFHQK
How it was run: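 Compounds in DMSO, alongside positive controls, were added to GR-bla HeLa reporter cells and incubated 18 h at 37 C; GRE-driven beta-lactamase was detected by fluorescence after 2 h with FRET substrate at room temperature.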

[17] = qHTS assay to test for compound auto fluorescence at 460 nm (blue) in HepG2 cells (AID 720687)
How it was run: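 HepG2 cells in MEM with 10% FBS, attached overnight at 37 C, were exposed to compound or DMSO for 1 hr at 37 C, 5% CO2. Blue fluorescence was read at 405/460 nm, with triamterene as reference fluorophore.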

[18] = qHTS assay for small molecule disruptors of the mitochondrial membrane potential - cell viability (AID 720634; calls by dose curve; further: nearly all actives have a fitted effect of over 20% in size; further: potency means the concentration at half of the fitted maximal effect)
How it was run: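 Viability of HepG2 cells is scored from ATP content by luminescence; cells are exposed to compound for 1 hr at 37 C and 5% CO2, then dosed with m-MPI dye before the CellTiter-Glo reagent.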

[19] = target: Glucocorticoid receptor (Homo sapiens) (UniProt P04150); assay: qHTS assay to identify small molecule antagonists of the glucocorticoid receptor (GR) signaling pathway (AID 720692; active means well fitted inhibition curve with a large enough effect in the signal ratio in the repeat runs, not every such curve was filed as active; the % refers to the signal ratio; further: potency means the concentration at half of the fitted maximal effect)
How it was run: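 In a 1536-well cell format, compounds were added 4 h after seeding GR-bla HeLa cells, together with dexamethasone at 5 nM final; reporter activity was measured by FRET-substrate fluorescence following 18 h at 37 C.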

Measured: Potency

CCCCCCCC/C=C\CCCCCCCC(=O)OC(CO)CO
not listed: [17] | [18] | [19]
inactive: all other assays above

O=C(CCC1CCN(Cc2ccccc2)CC1)c1ccc2c(c1)NCCCC2
not listed: [4] | [6] | [16] | [17] | [18] | [19]
inactive: all other assays above

CC(C)C(OC(=O)c1ccccc1)C(C)(C)COC(=O)c1ccccc1 (stereo unspecified)
active: [4] 27.3 µM
not listed: [5] | [8] | [16] | [18] | [19]
inactive: all other assays above

Brc1cc(-c2ccc(Br)c(Br)c2Br)cc(Br)c1Br
not listed: [4] | [5] | [17] | [19]
inactive: all other assays above

Cc1ccc(/C=N/n2c(-c3ccccc3)csc2=S)cc1
active: [4] 18.8 µM
not listed: [6] | [18] | [19]
inactive: all other assays above

CC1=C(C=O)C(C)(C)CCC1
not listed: [4] | [18]
inactive: all other assays above

CC(=O)OCC(=O)[C@H]1CC[C@H]2[C@@H]3CCC4=CC(=O)CC[C@]4(C)[C@H]3CC[C@]12C
active: [19] 0.848 µM
not listed: [18]
inactive: all other assays above

CN(C)C(=O)Nc1ccc(Oc2ccc(Cl)cc2)cc1
active: [4] 6.11 µM
not listed: [5] | [6] | [7] | [16] | [18] | [19]
inactive: all other assays above

ON(Cc1ccccc1)Cc1ccccc1
not listed: [3] | [5] | [6] | [8] | [9] | [14] | [19]
inactive: all other assays above

Oc1cc(O)c(Cl)cc1Cl
active: [4] 7.03 µM
not listed: [17] | [18]
inactive: all other assays above

CC[C@H](NC(=O)c1cc(F)ccc1NS(=O)(=O)c1cccc2cccnc12)c1ccccc1
active: [4] 2.05 µM
not listed: [9] | [16] | [18] | [19]
inactive: all other assays above

Cc1occc1C(=O)Nc1ccc(C(=O)N2CCC(F)(F)/C(=C\C(=O)N3CCC(N4CCCCC4)CC3)c3ccccc32)cc1
not listed: [4] | [6]
inactive: all other assays above

COCCOC(=O)C1=C(C)NC(C)=C(C(=O)OC/C=C/c2ccccc2)C1c1cccc([N+](=O)[O-])c1 (stereo unspecified)
active: [18] 9.44 µM | [4] 10.6 µM | [19] 10.7 µM
not listed: [2] | [3]
inactive: all other assays above

N#C/C(=C1/SC[C@@H](c2ccc(Cl)cc2Cl)S1)n1ccnc1
active: [4] 26.6 µM
not listed: [3] | [18] | [19]
inactive: all other assays above

c1cc[c]([Bi]([c]2ccccc2)[c]2ccccc2)cc1
active: [4] 24.3 µM | [19] 19.5 µM
not listed: [2] | [9] | [14] | [18]
inactive: all other assays above

NC(=O)N(O)[C@@H]1COc2cc(OCc3ccccc3)ccc21
active: [1] 1.54 µM
not listed: [2] | [4] | [6] | [9]
inactive: all other assays above
